Measured values: PubChem BioAssay (NCI)
The panel holds about 83,000 compounds, 20% with a hit somewhere; the sample as a whole holds those more often.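 Testing used 96-well plates and a 48-hour single-concentration exposure. Example: -40 means 40% of the starting cells died.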 Unmarked numbers belong to inactive results. Calls of active or inactive are those of the source. The calls were made as follows: active = growth percent below 10; inactive = the rest.

Tests used:
Assay in all cases: NCI-60 one-dose screen, 48 h (100 = growth as untreated, 0 = no growth, -100 = all killed)
Conditions in all cases: 10 µM
T-47D breast = tested on: T-47D breast
BT-549 breast = tested on: BT-549 breast
MDA-MB-435 melanoma = tested on: MDA-MB-435 melanoma
SW-620 colon = tested on: SW-620 colon
MCF7 breast = tested on: MCF7 breast
HCT-116 colon = tested on: HCT-116 colon
HCC-2998 colon = tested on: HCC-2998 colon
KM12 colon = tested on: KM12 colon

| SMILES | growth (T-47D breast) | growth (BT-549 breast) | growth (MDA-MB-435 melanoma) | growth (SW-620 colon) | growth (MCF7 breast) | growth (HCT-116 colon) | growth (HCC-2998 colon) | growth (KM12 colon) |
| --- | --- | --- | --- | --- | --- | --- | --- | --- |
| COc1cc(/C=C/C(=O)c2cc(-c3ccccc3)ccc2O)cc(OC)c1OC | 43.4% | 88.8% | 55.4% | 81.9% | 47% | 61.3% | 97% | 78.6% |
| COc1ccc(-c2ccc(-c3ccc(C(=N)N)c(F)c3)s2)cc1 | -64% (active) | -91.7% (active) | -79.5% (active) | -91% (active) | -70.6% (active) | -82.6% (active) | -83.9% (active) | -94.9% (active) |
| Cc1cc(C#Cc2ccccc2)ccc1-n1c(/C=C/c2cc(O)ccc2O)nc2ccccc2c1=O | -16.8% (active) | -11.1% (active) | -56.3% (active) | 5.7% (active) | 2.03% (active) | -43.8% (active) | -49.6% (active) | -5.21% (active) |
| CCOC(=O)c1c(Cl)c2c(n1Cc1cccc(OC)c1)-c1oncc1CC2 | 35.5% | 21.7% | -28% (active) | 34.5% | 15.2% | 18.5% | 39.8% | 25.9% |
| C=C1C(=O)O[C@H]2[C@H]1CC/C(COC(=O)OCCCCCOC(=O)OC/C1=C/CC[C@@]3(C)O[C@H]3[C@H]3OC(=O)C(=C)[C@@H]3CC1)=C\CC[C@@]1(C)O[C@@H]21 | -45% (active) | -72.7% (active) | -13% (active) | -54.3% (active) | -75.8% (active) | -95.9% (active) | -60.8% (active) | 5.59% (active) |
| COc1cccc2c1O/C(=C\c1ccc([N+](=O)[O-])s1)C2=O | 39.6% | -14.3% (active) | 48.4% | -28.6% (active) | 42.8% | -14% (active) | 89.7% | 18.3% |
| Cc1cc(Nc2cccc(F)c2)nc(NCc2ccccc2)n1 | 15.6% | 82% | 23.2% | 22.7% | 15.1% | 15.8% | 26.9% | 14.1% |
| CN1/C(=C\C(I)C(I)C2=[N+](C)c3ccccc3C2(C)C)C(C)(C)c2ccccc21 (stereo unspecified) | -0.299% (active) | 13.3% | 11.8% | 16.1% | 4.83% (active) | 9.19% (active) | 12.6% | 13.2% |
| O=C1/C(=C/c2ccc(O)cc2)CSc2ccc(Cl)cc21 | 64.8% | 81.9% | 71.1% | 27.9% | 20.5% | 31.2% | 94.4% | 35.1% |
| Cc1cc(O)c(C2=NN(c3ccc(S(N)(=O)=O)cc3)C(c3ccc(N(C)C)cc3)C2)c(C)c1Cl (stereo unspecified) | 37% | 95.7% | 69.3% | 72.2% | 37.2% | 41.1% | 94.1% | 62.4% |
| COC(=O)c1ccc(Cn2ccc(=O)[nH]c2=O)cc1 | 107% | 113% | 105% | 110% | 99.2% | 104% | 106% | 103% |
| CCc1c(C)[nH]c(=O)c(C(N)=O)c1C#N | 94.1% | 97.4% | 101% | 97.7% | 97% | 95.7% | 87.7% | 106% |
| C[N+]1(CC2CO2)CCCCCC1 (stereo unspecified) | 116% | 116% | 102% | 106% | 107% | 103% | 112% | 93.9% |
| c1ccc(C2CCCCC2)c(OCCCCCN2CCNCC2)c1 | 28% | 72.4% | 47.2% | 11.3% | -34.4% (active) | -7.58% (active) | -68.8% (active) | 35.6% |
| COc1cc2c3c(cccc3c1)C(=O)N(CCN1CCCC1)C2=O | 25.3% | 49.4% | 14.4% | 9.75% (active) | 3.07% (active) | 6.66% (active) | 44.4% | 21.3% |
| O=C1/C(=C/c2ccc(O)cc2)Cc2ccc(Cl)cc21 | 80.4% | 59% | 78% | 98.7% | 58.8% | 88.4% | 115% | 87.6% |
| Oc1ccc(/C=N\Nc2ccccn2)c(O)c1 | 33.7% | 23.7% | 34.2% | 35.3% | 0.224% (active) | 4.54% (active) | 23.9% | 38.4% |
| FC(F)(F)c1ccc(-c2cnc(Br)nc2NC2CCCCCC2)cc1 | 19.3% | 56.6% | 20.4% | 28.2% | 27.1% | 20.3% | 72.1% | 25% |
| C=CCNCCCN1C(=O)c2ccc3c4c(ccc(c24)C1=O)C(=O)N(CCCNCC=C)C3=O | -48.6% (active) | -82% (active) | -79% (active) | -54.1% (active) | -64.8% (active) | -16% (active) | -85.9% (active) | -69.3% (active) |
| Cc1ccc(S(=O)(=O)N2CCc3ccccc3CC2)cc1 | 63.1% | 64.7% | 101% | 97.6% | 60.7% | 68.5% | 91% | 94.3% |
| CCOC(=O)C(=O)Cc1cccnn1 | 122% | 101% | 111% | 109% | 95.3% | 102% | 112% | 108% |
| Cc1nc2sccn2c1-c1csc(Nc2cccc(Cl)c2C)n1 | 36.2% | 43.9% | 7.55% (active) | 49.1% | 38.1% | 46.1% | 69% | 50.8% |
| Cc1ccc(C2C=C(c3ccc(Cl)cc3)N=C3SC=CN32)c(Br)c1 (stereo unspecified) | 56.8% | 61.1% | 47.1% | 53.9% | 21.5% | 5.04% (active) | 91.4% | 78.5% |
| Cn1c([N+](=O)[O-])cnc1C=C1C(=O)c2ccccc2C1=O | 65.4% | 25% | 11.8% | 29% | 37.8% | 20.7% | 88.2% | 68.3% |
| COc1cccc(-c2nnc(COc3ccc(-c4nc5ccccc5[nH]4)cc3OC)o2)c1 | 73.6% | 81.7% | 94.9% | 110% | 73.6% | 73% | 105% | 98% |
| COc1cc(OC)cc(-c2ccc(-c3ccc(C(=N)N)cn3)o2)c1 | -56.9% (active) | -3.57% (active) | -63.6% (active) | -90.3% (active) | -66.2% (active) | -86.5% (active) | -87.4% (active) | -11.2% (active) |
| O=C(NCCc1nccs1)c1cnc2c(S)cccc2c1 | 10.8% | 48.1% | 26.4% | 4.05% (active) | -3.22% (active) | 2.16% (active) | 35.5% | 19.6% |
